# Measured values: PubChem BioAssay (Tox21)
# Results filed as inconclusive are left out. Entries that show only a call come without a potency. Activity calls are given as the source filed them. Unless noted, calls come from the whole dose curve.
# Assays:
# [1] = Nuclear factor erythroid 2-related factor 2/antioxidant responsive element (Nrf2/ARE) small molecule agonists: qHTS cell viability counter screen in human keratinocytes (AID 1919968; active = well fitted curve in the direction sought with a large enough effect in the repeat runs; an effect the other way counts as inactive or inconclusive; note: nearly all actives have a fitted effect of over 55% in size; note: potency is the fitted concentration of half-maximal effect)
# Method in brief: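 Fluorescence read-out from CellTiter-Fluor after 1 h at 37 C. Wells held HaCaT-derived ARE-luciferase reporter cells (1,500/well) treated 23 h with DMSO-dissolved compounds. Run in the same wells as the luciferase agonist read.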
# [2] = Nuclear factor erythroid 2-related factor 2/antioxidant responsive element (Nrf2/ARE) small molecule agonists: luciferase reporter gene qHTS assay in human keratinocytes (AID 1919969); note: nearly all actives have a fitted effect of over 35% in size; note: potency is the fitted concentration of half-maximal effect
# [3] = target: Gonadotropin-releasing hormone receptor (Homo sapiens) (UniProt P30968); test: Human gonadotropin-releasing hormone receptor (GnRHR) small molecule agonists, calcium flux assay in GnRHR-HEK293 cells (AID 1920063); note: nearly all actives have a fitted effect of over 35% in size
# Method in brief: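 Calcium-dye fluorescence, Ex/Em=480/540, recorded every 1 sec over 3 min after compound addition to GnRHR-HEK293 cells. Cells had been seeded 18 hours earlier and dye-loaded for 1 hour at 37 C. Fifteen concentrations, triplicates.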
# [4] = target: KiSS-1 receptor (Homo sapiens) (UniProt Q969F8); test: Human kisspeptin (KISS1R) small molecule agonists, calcium flux assay in KISS1R-HEK293 cells (AID 1920064; active = well fitted curve in the direction sought with a large enough effect in the repeat runs; an effect the other way counts as inactive or inconclusive)
# Method in brief: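 Calcium flux read-out: kinetic fluorescence at Ex/Em=480/540, 1 s intervals over 3 min, after pin-tool compound addition to dye-loaded KISS1R-HEK293 cells. Fifteen concentrations, triplicates.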
# [5] = G protein-coupled receptor (GPCR) small molecule agonists, calcium flux assay: HEK293 wild type cell line counter screen (AID 1920065)
# Method in brief: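 Agonist mode; 18 h seeding at 37 C, 1 h dye load at 37 C; compounds pinned from DMSO, ATP as positive control; kinetic fluorescence 480/540 nm, 3 min, 1 s reads; 15 concentrations, triplicate.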
# [6] = p53 small molecule agonists, cell-based qHTS assay with human liver microsomes (AID 1963577)
# Method in brief: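 Cells carrying a p53-responsive bla reporter were rested 5 h (37 C, 5% CO2) before compound transfer. Human liver microsomes plus NADPH, 0.5 mg/mL final apiece, supplied metabolism during the 16 h 37 C exposure.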
# [7] = p53 small molecule agonists, cell-based qHTS assay with rat liver microsomes (AID 1963578)
# Method in brief: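 Fluorescence from a beta-lactamase reporter under a p53 response element was measured after cells had been incubated 16 h at 37 C with test compound and rat liver microsomes plus NADPH (0.5 mg/mL final each).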
# [8] = p53 small molecule agonists, cell-based qHTS assay with human liver microsomes: qHTS cell viability counter screen (AID 1963579); note: nearly all actives have a fitted effect of over 45% in size
# Method in brief: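 Seed p53RE-bla cells at 4,000 per well; incubate 5 h at 37 C; add compound, human liver microsomes and NADPH; incubate 16 h at 37 C; add CellTiter-Glo; after 30 min at room temperature, read luminescence.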
# [9] = p53 small molecule agonists, cell-based qHTS assay with rat liver microsomes: qHTS cell viability counter screen (AID 1963580); note: nearly all actives have a fitted effect of over 45% in size
# Method in brief: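 Counter screen for cytotoxicity under metabolic activation: rat liver microsomes and NADPH, 0.5 mg/mL final each, added with compounds to p53RE-bla HCT-116 cells; 16 h at 37 C, then ATP luminescence read.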
# [10] = p53 small molecule agonists, cell-based qHTS assay: qHTS cell viability counter screen (AID 1963581); note: nearly all actives have a fitted effect of over 45% in size
# Method in brief: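 Cytotoxicity read-out: ATP-based luminescence (CellTiter-Glo, 30 min RT) measured in the same wells as the p53 reporter assay, HCT-116 p53RE-bla cells, 16 h compound exposure at 37 C.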
# [11] = cAMP Responsive Elements (CRE) small molecule agonists, cell-based qHTS assay (AID 1963590)
# Method in brief: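 Beta-lactamase reporter readout: LiveBLAzer B/G FRET substrate, 2 h at room temperature, added after 3 h compound treatment of CRE-bla HEK 293T cells at 37 C/5% CO2.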
# [12] = cAMP Responsive Elements (CRE) small molecule antagonists, cell-based qHTS assay (AID 1963591; active = well fitted inhibition curve with a large enough effect in the signal ratio in the repeat runs, not every such curve was filed as active; the % refers to the signal ratio)
# Method in brief: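 HEK293T CRE-bla; 18 h preincubation; compound pin-transfer; NKH477 0.25 uM final, 3 h, 37 C; LiveBLAzer FRET substrate 2 h RT.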
# [13] = target: Beta-2 adrenergic receptor (Homo sapiens) (UniProt P07550); test: Adrenergic beta2 receptor (ADRB2) small molecule antagonists, cell-based qHTS assay (AID 1963592); note: nearly all actives have a fitted effect of over 50% in size; note: potency is the fitted concentration of half-maximal effect
# Method in brief: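 Assay format: CHO-ADRB2 cells, 18-20hr seeding at 37C/5% CO2, then compound plus 1nM isoproterenol agonist mix for 0.5hr RT. Homogeneous time-resolved fluorescence cAMP detection after 1hr, expressed as 665/615 nm ratio.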
# [14] = target: Beta-2 adrenergic receptor (Homo sapiens) (UniProt P07550); test: Adrenergic beta2 receptor (ADRB2) small molecule agonists, cell-based qHTS assay (AID 1963593);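 note: CHO cells stably overexpressing human ADRB2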
# Method in brief: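 CHO cells stably over-expressing ADRB2 were plated overnight at 37C, then dosed with compounds plus a stimulation mix containing 100uM IBMX and 25uM Ro-20-1724 for 0.5hr at room temperature. cAMP was measured by HTRF competition, 1hr.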
# [15] = target: D(2) dopamine receptor (Homo sapiens) (UniProt P14416); test: Dopamine D2 receptor (DRD2) small molecule agonists, cell-based qHTS assay (AID 1963594); note: nearly all actives have a fitted effect of over 35% in size; note: potency is the fitted concentration of half-maximal effect
# Method in brief: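 HEK293 cells stably expressing DRD2 were cultured 24 h at 37 C, then given Ro20-1724 (0.1 mM final) and compounds for 10 min at room temperature. NKH477 (200nM) was then added for 30 min. cAMP was read by HTRF.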
# [16] = target: 5-hydroxytryptamine receptor 2A (Homo sapiens) (UniProt P28223); test: 5-hydroxytryptamine receptor 2A (HTR2A) small molecule agonists, cell-based qHTS assay (AID 1963587); note: nearly all actives have a fitted effect of over 30% in size
# Method in brief: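 HTR2A-CHO cells, plated 18 h at 37 C/5% CO2, dye-loaded 1 h at 37 C; compounds in DMSO added by pin tool (agonist mode). Intracellular calcium flux read as kinetic fluorescence on FDSS over 2 min at 1 s intervals.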
# [17] = target: Muscarinic acetylcholine receptor M1 (Homo sapiens) (UniProt P11229); test: Cholinergic receptor muscarinic 1 (CHRM1) small molecule antagonists, cell-based qHTS assay (AID 1963588); note: nearly all actives have a fitted effect of over 40% in size
# Method in brief: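 Compounds were tested at 15 concentrations in three independent runs. Dye-loaded CHRM1-CHO cells were exposed 5 min at room temperature before stimulation by acetylcholine added at 50nM. Intracellular calcium was read kinetically on FDSS for 3 min.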
# [18] = target: Muscarinic acetylcholine receptor M1 (Homo sapiens) (UniProt P11229); test: Cholinergic receptor muscarinic 1 (CHRM1) small molecule agonists, cell-based qHTS assay (AID 1963589); note: nearly all actives have a fitted effect of over 35% in size
# Method in brief: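 Calcium flux read-out: kinetic fluorescence at 1 sec intervals after pin-tool compound addition to dye-loaded CHRM1-CHO cells (human M1). Agonist mode; 15 concentrations tested in triplicate independent runs.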
# [19] = target: D(2) dopamine receptor (Homo sapiens) (UniProt P14416); test: Dopamine D2 receptor (DRD2) small molecule antagonists, cell-based qHTS assay (AID 1963595; active = well fitted inhibition curve with a large enough effect in the signal ratio in the repeat runs, with a control signal flat; the % refers to the signal ratio)
# Method in brief: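 HEK293 cells stably expressing DRD2 were preincubated with 0.1 mM Ro20-1724, then with compound for 10 min at room temperature. Cells were stimulated with 200 nM NKH477 plus 12 nM quinpirole for 30 min, and cAMP was read by HTRF.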
# [20] = target: 5-hydroxytryptamine receptor 2A (Homo sapiens) (UniProt P28223); test: 5-hydroxytryptamine receptor 2A (HTR2A) small molecule antagonists, cell-based qHTS assay (AID 1963586); note: nearly all actives have a fitted effect of over 45% in size
# Method in brief: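 CHO cells stably expressing human HTR2A were plated for 18 h at 37 C, then loaded with calcium dye for 1 h. Compounds were preincubated 5 min at room temperature before DOI (4 nM solution) was added. Kinetic fluorescence was read for 3 min.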
# Chain of Beta-2 adrenergic receptor (Homo sapiens) (P07550 whole entry, looked up): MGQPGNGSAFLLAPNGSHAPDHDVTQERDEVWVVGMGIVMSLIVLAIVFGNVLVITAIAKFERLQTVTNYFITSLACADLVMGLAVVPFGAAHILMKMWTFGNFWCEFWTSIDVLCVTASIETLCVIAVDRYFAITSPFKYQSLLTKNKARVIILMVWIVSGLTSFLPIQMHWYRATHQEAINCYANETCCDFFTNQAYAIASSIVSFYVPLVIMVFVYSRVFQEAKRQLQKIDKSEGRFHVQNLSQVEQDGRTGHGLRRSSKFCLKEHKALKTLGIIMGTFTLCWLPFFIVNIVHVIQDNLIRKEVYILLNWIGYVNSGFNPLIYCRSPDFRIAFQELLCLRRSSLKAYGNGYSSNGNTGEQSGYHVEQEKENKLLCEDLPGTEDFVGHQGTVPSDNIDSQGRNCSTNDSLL
# Chain of Gonadotropin-releasing hormone receptor (Homo sapiens) (P30968 whole entry, looked up): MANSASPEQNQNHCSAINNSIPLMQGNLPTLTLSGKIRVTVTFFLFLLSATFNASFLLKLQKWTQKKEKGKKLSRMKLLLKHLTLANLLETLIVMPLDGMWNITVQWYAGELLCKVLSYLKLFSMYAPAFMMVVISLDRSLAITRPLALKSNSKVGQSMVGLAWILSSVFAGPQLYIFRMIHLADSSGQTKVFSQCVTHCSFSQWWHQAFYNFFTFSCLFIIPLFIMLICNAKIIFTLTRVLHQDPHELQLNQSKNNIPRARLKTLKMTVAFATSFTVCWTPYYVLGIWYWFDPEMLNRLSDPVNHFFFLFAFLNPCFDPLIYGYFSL
# Chain of 5-hydroxytryptamine receptor 2A (Homo sapiens) (P28223 whole entry, looked up): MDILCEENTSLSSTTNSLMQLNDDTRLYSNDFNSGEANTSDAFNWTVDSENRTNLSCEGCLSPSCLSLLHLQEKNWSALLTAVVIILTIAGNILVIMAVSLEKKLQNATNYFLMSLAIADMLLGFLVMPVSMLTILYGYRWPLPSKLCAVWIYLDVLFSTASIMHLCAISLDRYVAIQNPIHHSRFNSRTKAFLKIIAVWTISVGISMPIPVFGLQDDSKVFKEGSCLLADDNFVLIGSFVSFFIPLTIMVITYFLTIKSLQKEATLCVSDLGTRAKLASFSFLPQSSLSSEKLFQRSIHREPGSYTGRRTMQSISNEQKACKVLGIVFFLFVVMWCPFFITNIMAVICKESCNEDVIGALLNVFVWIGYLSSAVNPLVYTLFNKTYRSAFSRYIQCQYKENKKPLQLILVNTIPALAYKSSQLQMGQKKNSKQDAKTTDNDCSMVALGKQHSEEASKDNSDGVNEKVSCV
# Chain of D(2) dopamine receptor (Homo sapiens) (P14416 whole entry, looked up): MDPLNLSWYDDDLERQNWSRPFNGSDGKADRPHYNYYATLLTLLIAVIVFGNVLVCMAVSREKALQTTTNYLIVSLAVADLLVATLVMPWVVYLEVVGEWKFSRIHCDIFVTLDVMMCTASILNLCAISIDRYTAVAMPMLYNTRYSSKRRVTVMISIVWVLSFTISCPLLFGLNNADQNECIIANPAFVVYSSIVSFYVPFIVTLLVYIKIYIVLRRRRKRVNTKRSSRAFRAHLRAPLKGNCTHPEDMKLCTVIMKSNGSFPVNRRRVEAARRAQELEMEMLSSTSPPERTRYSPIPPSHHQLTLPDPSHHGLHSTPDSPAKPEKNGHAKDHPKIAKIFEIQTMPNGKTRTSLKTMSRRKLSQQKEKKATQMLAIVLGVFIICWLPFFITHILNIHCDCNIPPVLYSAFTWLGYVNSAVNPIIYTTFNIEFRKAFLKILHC
# Chain of KiSS-1 receptor (Homo sapiens) (Q969F8 whole entry, looked up): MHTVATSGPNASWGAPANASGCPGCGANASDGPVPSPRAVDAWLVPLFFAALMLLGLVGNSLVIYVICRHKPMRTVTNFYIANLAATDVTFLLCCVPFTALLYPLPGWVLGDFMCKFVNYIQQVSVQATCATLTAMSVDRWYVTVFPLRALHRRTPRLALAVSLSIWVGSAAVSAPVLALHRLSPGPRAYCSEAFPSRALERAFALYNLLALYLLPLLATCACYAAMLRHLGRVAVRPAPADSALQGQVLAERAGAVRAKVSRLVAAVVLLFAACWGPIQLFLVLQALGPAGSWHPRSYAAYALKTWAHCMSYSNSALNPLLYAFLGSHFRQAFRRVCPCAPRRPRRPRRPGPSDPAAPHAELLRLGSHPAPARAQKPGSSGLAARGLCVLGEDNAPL
# Chain of Muscarinic acetylcholine receptor M1 (Homo sapiens) (P11229 whole entry, looked up): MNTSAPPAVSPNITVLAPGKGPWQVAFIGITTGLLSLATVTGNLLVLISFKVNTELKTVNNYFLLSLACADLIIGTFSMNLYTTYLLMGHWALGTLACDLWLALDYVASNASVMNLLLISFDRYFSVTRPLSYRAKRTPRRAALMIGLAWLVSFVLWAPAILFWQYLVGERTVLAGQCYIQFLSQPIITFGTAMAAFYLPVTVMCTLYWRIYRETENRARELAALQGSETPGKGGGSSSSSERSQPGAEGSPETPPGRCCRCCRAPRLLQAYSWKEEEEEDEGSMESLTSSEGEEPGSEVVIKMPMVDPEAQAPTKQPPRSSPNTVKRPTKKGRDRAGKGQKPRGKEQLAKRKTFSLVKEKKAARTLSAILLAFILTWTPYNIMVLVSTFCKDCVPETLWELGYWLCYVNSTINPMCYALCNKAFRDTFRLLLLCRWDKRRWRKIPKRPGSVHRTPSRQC
SMILES,Potency [1],Potency [2],Potency [3],outcome [4],outcome [5],Potency [6],Potency [7],Potency [8],Potency [9],Potency [10],Potency [11],Potency [12],Potency [13],Potency [14],Potency [15],Potency [16],Potency [17],Potency [18],Potency [19],Potency [20]
Cc1nccn1CC1CCc2c(c3ccccc3n2C)C1=O (centres undefined),inactive,inactive,inactive,inactive,inactive,inactive,inactive,inactive,inactive,inactive,inactive,inactive,inactive,inactive,inactive,,,,,
O=C(CCc1ccc(O)cc1)c1c(O)cc(O)cc1O,inactive,70.1 µM (active),inactive,inactive,inactive,inactive,inactive,inactive,inactive,inactive,,inactive,inactive,,,inactive,inactive,inactive,inactive,
N#CSc1ccc(N)c([N+](=O)[O-])c1,43.5 µM (active),24.5 µM (active),inactive,inactive,inactive,inactive,inactive,inactive,inactive,inactive,,inactive,inactive,,,,inactive,inactive,inactive,
Nc1ccc2cc(S(=O)(=O)O)ccc2c1,inactive,inactive,inactive,inactive,inactive,inactive,inactive,inactive,inactive,inactive,inactive,inactive,inactive,,inactive,inactive,inactive,inactive,,
CCN(CC)CCOC(=O)C(Cc1cccc2ccccc12)CC1CCCO1 (centres undefined),inactive,inactive,inactive,inactive,inactive,inactive,inactive,inactive,inactive,inactive,inactive,,inactive,inactive,inactive,inactive,inactive,inactive,inactive,
CN(C)CCCSc1ccccc1NC(=O)/C=C/c1ccccc1,inactive,inactive,inactive,inactive,inactive,inactive,inactive,inactive,inactive,inactive,inactive,inactive,inactive,inactive,inactive,,inactive,inactive,,
NC(=O)C1(N2CCCCC2)CCN(CCCC(=O)c2ccc(F)cc2)CC1,inactive,inactive,inactive,inactive,inactive,inactive,inactive,inactive,inactive,inactive,inactive,inactive,inactive,,inactive,inactive,inactive,inactive,,
C=C1CC[C@H](O)C/C1=C\C=C1/CCC[C@]2(C)[C@@H]([C@H](C)CCCC(C)C)CC[C@@H]12,inactive,21.5 µM (active),inactive,inactive,inactive,inactive,inactive,inactive,inactive,inactive,,inactive,inactive,inactive,inactive,,,,inactive,
CCCCCCCCCCCl,inactive,inactive,inactive,inactive,inactive,inactive,inactive,inactive,inactive,inactive,inactive,,inactive,,inactive,inactive,,inactive,inactive,
Fc1ccc([C@@H]2CCNC[C@H]2COc2ccc3c(c2)OCO3)cc1,inactive,inactive,inactive,inactive,inactive,inactive,inactive,inactive,inactive,inactive,inactive,inactive,,,,,,,inactive,
NC(=O)N(O)[C@@H]1C=C[C@H](Oc2cccc(Oc3ccc(F)cc3)c2)C1,inactive,61.1 µM (active),inactive,inactive,inactive,inactive,inactive,inactive,inactive,inactive,,,inactive,,,,inactive,inactive,inactive,
O=C(c1ccccc1)c1ccc2n1CCC2C(=O)O (centres undefined),inactive,inactive,inactive,inactive,inactive,inactive,inactive,inactive,inactive,inactive,,,inactive,,inactive,,,,inactive,
CC(C)OC(=O)c1cc2c(OCC(O)CNC(C)(C)C)cccc2[nH]1 (centres undefined),inactive,inactive,inactive,inactive,inactive,inactive,inactive,inactive,inactive,,inactive,inactive,3.3 nM (active),,13.3 µM (active),inactive,inactive,inactive,inactive,inactive
CC1=C(/C=C/C(C)=C\C=C\C(C)=C\C(=O)O)C(C)(C)CCC1,inactive,54.5 µM (active),inactive,inactive,inactive,inactive,inactive,inactive,inactive,inactive,,,inactive,,inactive,,,,inactive,
CCCCCCCCN1CCCC1=O,inactive,inactive,inactive,inactive,inactive,inactive,inactive,inactive,inactive,,inactive,inactive,inactive,,inactive,inactive,inactive,inactive,inactive,inactive
CN1CCOC(c2ccccc2)c2ccccc2C1 (centres undefined),inactive,inactive,inactive,inactive,inactive,inactive,inactive,inactive,inactive,,inactive,inactive,inactive,inactive,inactive,inactive,inactive,inactive,inactive,inactive
